Results on five molecules are retold here after PubChem BioAssay.

As a reminder, the viability is the share of living cells, or the viability signal relative to a control. One may read the inhibition as the drop in the measured response relative to a control, in per cent.

A short description of assay [1]: reducers of endogenous Her2 protein level, primary screen, SKBR3 breast tumor cells, AlphaScreen, ATP viability (AID 461;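 active means Her2 level under about 52% in both replicate screens, with viability over 70% of control, limit read from the data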;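 on Her2 level: lower value means less Her2 protein in the cells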;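 on viability: percent of carrier control wells set as 100% viability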). The settings on record: 18-24 h, measured here: SKBR3 viability, ATP luminescence, at 10 µM. Background: Bead proximity is the source of the signal in Alpha formats.
Assay [2] has as its target Receptor tyrosine-protein kinase erbB-2 (Homo sapiens) (UniProt P04626). Described as above. The settings on record: 18-24 h, at 10 µM, stronger effect = lower value.
Assay [3] can be described thus: SK-BR-3 cell growth inhibitors, pilot screen, 24 h, human (AID 572;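 active means viability at or below 10% of carrier control in both of two separate runs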;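 further: compound exposure lasted between 18 and 24 h rather than exactly 24 h; 100% = carrier-treated control wells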). Particulars: SK-BR-3 viability, CellTiter-Glo luminescence, at 10 µM, stronger effect = lower value. In general terms: In ATP-based viability assays light output follows the ATP content of the culture.
Assay [4] can be described thus: HUVEC growth inhibition – cell-based, human, primary screen (AID 575;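 active means viability at or below 30% in both replicate assays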;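 further: 100% = median of untreated cell wells with 0.1% DMSO on each plate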). Particulars: HUVEC proliferation, CellTiter-Glo luminescence, 72 h; at 10 µM; stronger effect = lower value.
A short description of assay [5]: growth inhibitors of H69AR lung tumor, primary screen, human, duplicate replicates (AID 580;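 active means viability at or under a set limit in both replicates, limit being median viability minus 3 SD, cut at about 48% in these data, passing the limit was not always enough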;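 further: 100% = mean luminescence of untreated wells and 0% = no signal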). The settings on record: H69AR lung tumor cells viability, ATP luminescence, 72 h; at 10 µM; stronger effect = lower value.
Assay [6] is described as follows: reversal of MRP1-mediated doxorubicin resistance, pilot screen, H69AR cells, doxorubicin co-treatment (AID 601;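 active means viability loss from added drug above about 55%, and viability with drug at most 40%, in both replicates, limit read from the data, passing the limit was not always enough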). The settings on record: CellTiter-Glo, 72 h, at 10 µM; for differential viability (reversal): stronger effect = higher value.
Assay [7] in a line: 384-well plate pilot, post-Golgi transport modulator project, inhibition of yeast transport mutant growth (AID 636; in the data active means inhibition above about 31%). The settings on record: absorbance 615 nm, about 18 h, stronger effect = higher value.
Assay [8] in a line: growth suppression of yeast trafficking mutant, preliminary HTS, modulators of trafficking downstream of Golgi apparatus project, 1536-format plate, OD 615 nm (AID 637; in the data active means inhibition above about 30%). The settings on record: yeast transport mutant growth, absorbance 615 nm, 18 h; stronger effect = higher value.
The nature of assay [9]: OD615 S. cerevisiae growth inhibition, permissive medium, pilot counter-assay, permissive growth control for S. cerevisiae lifespan shortening project (AID 705;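 active means growth inhibition above 25% in both replicates, a cutoff set 3 SD above the mean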). The settings on record: OD615, 24 h, at 10 µM, stronger effect = higher value.
Assay [10] in a line: Restrictive medium S. cerevisiae growth inhibition, OD615, pilot screen of yeast lifespan reduction project, restrictive growth control (AID 706;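 active means growth inhibition above a set limit, 3 SD over mean compound inhibition, in both replicates, cut at about 43% in these data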;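 further: modified DeaD lifespan yeast strain shifted to restrictive glucose medium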). Particulars: OD615, 48 h, at 10 µM, stronger effect = higher value.
Assay [11] is described as follows: viability gain of MRP-1-high H69AR cells under doxorubicin, pilot screen, MRP-1 activator project, CellTiter-Glo, duplicate (AID 807;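 active means viability increase at or above a cutoff of the median across tested compounds plus 3 SD, cut at about 8.5% in these data, passing the limit was not always enough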;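 further: compound pretreatment 18-22 h then 72 h combined with doxorubicin; 0% = doxorubicin alone and 100% = vehicle without doxorubicin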). Particulars: H69AR viability with doxorubicin, CellTiter-Glo luminescence; at 10 µM; stronger effect = higher value.
A short description of assay [12]: growth suppression of beta-catenin knockout HCT116, pilot screen, human colon tumor cells (AID 823).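 Further: 0% = wells killed by 20 µM Hyamine and 100% = untreated DMSO cell wells.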 The settings on record: CellTiter-Glo, 60 h, at 10 µM, stronger effect = lower value.
Assay [13] can be described thus: growth suppression of PTEN-deleted HCT116, pilot screen, cell-based, HCT116 clonal line, CellTiter-Glo (AID 824;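 active means viability at or below 27.92% in each of two runs, the all-compound median minus 4 SD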;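 further: 0% = 20 µM Hyamine control and 100% = vehicle cell control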). Particulars: 60 h, at 10 µM, stronger effect = lower value.
Assay [14] is described as follows: inhibitors of the yeast RAM network, pilot screen, dse1pr::URA3 reporter, 5-FOA selection (AID 869;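 active means inhibition over a set limit, the all-compound mean plus 3 SD, in both replicate runs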;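 further: 0% = DMSO wells with no growth and 100% = 10 µM 1-NA-PP1 with full growth; RAM network block rescues cells from 5-FOA so hits raise OD615 growth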). Particulars: S. cerevisiae dse1pr::URA3 5-FOA growth, OD615, 2 d; at 10 µM; stronger effect = higher value; strain carries analog-sensitive mutant Cbk1 kinase.
The nature of assay [15]: RAM signaling pathway blockade in yeast – S. cerevisiae, Pdr1DBD-CYC8 efflux-inhibited sensitized strain, primary screen (AID 1298;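 active means RAM network inhibition above 8.4% in each of two replicates, 3 SD over the compound average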;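 further: 0% = DMSO untreated cells without growth and 100% = 10 µM 1-NA-PP1 full growth; higher means more yeast growth rescued from 5-FOA killing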). Particulars: S. cerevisiae cbk1-as DSE1-URA3 strain, 5-FOA growth OD615, 2 d; at 50 µM; stronger effect = higher value.
Setting [16] is: H69AR cells + 2 uM doxorubicin, measured here: viability with 2 uM doxorubicin, stronger effect = lower value.
The mark [17] stands for this setting: H69AR cells, compound alone cytotoxicity.

Records with an inconclusive call do not appear. Active and inactive are the calls of the source.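 How the source made its calls, unless noted: active means cell viability at or below a set limit in both duplicate runs, the limit being the all-compound median minus 4 SD (cut at about 23% in these data, passing the limit was not always enough); inconclusive means no clear call, values can overlap the other calls; inactive means the rest.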

Sequence of Receptor tyrosine-protein kinase erbB-2 (Homo sapiens) (P04626 whole entry, looked up): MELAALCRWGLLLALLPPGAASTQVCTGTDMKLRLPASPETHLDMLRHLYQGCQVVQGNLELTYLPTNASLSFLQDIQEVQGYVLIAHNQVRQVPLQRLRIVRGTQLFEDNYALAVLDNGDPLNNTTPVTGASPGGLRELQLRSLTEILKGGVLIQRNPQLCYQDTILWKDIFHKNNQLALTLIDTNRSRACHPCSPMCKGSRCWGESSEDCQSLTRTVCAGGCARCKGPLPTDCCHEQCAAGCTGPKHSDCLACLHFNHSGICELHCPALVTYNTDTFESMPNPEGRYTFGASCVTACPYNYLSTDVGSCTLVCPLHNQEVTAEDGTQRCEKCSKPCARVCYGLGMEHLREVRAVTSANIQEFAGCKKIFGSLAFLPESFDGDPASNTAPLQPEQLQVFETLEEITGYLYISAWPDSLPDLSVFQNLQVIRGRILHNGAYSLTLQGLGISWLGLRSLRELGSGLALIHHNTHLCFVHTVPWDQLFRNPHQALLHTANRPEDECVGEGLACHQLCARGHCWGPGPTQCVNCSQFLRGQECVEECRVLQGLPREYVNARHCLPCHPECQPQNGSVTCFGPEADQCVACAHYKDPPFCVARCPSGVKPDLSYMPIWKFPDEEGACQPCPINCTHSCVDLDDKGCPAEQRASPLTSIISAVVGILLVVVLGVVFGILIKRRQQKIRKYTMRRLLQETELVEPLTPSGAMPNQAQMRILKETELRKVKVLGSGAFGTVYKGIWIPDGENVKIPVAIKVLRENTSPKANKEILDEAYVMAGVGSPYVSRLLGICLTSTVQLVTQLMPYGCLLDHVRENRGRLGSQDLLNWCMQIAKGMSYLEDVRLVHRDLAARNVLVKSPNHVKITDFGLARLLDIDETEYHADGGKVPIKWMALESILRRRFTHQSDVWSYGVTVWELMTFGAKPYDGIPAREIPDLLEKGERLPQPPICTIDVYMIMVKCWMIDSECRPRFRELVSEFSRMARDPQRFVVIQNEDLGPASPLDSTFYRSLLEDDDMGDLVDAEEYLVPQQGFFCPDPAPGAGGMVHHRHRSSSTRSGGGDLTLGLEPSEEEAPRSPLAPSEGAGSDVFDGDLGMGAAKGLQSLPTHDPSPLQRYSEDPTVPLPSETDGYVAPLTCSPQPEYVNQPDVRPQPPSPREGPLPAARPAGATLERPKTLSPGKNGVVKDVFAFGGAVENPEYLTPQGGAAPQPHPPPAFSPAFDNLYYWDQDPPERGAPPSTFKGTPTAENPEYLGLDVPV

In the case of `O=C1c2ccccc2C(Nc2ccc(F)c(Cl)c2)N1Cc1ccco1` (stereo not given), the viability was 92% in [1]; 92% (inactive) in assay [3]; 58.4% (inactive) in assay [4]; 74% (inactive) in assay [5]; 75% in assay [6] (setting [16]); 74% in assay [6] (setting [17]). Further, the values for the viability in assay [12] and in assay [13] were 72.8% (inactive) and 77.1% (inactive), respectively. In addition, the Her2 level in assay [2] is 99% (inactive). Besides, the differential viability (reversal) in assay [6] (H69AR cells + 2 uM doxorubicin) was -0.96% (inactive). Also, the inhibition is -1.6% (inactive) in assay [7], 3.83% (inactive) in assay [8] and 1.6% (inactive) in assay [14]. For the same molecule, the growth inhibition was -5.7% (inactive) in assay [9] and -1.3% (inactive) in assay [10]. Further, the viability increase in [11] is -4.57% (inactive). In addition, the RAM network inhibition in [15] is 7.74% (inactive).
Take `CCOC(=O)N1CCN(Cc2nc3c(c(=O)n(C)c(=O)n3C)n2Cc2ccc(F)cc2)CC1`: the viability was 86.5% in assay [1]; 86.5% (inactive) in assay [3]; 92.9% (inactive) in [4]; 72.6% (inactive) in assay [5]; 72.8% in assay [6] (setting [16]); 72.6% in [6] (setting [17]). The figures for the viability in assay [12] and in assay [13] were 93.3% (inactive) and 81.7% (inactive), respectively. Besides, in [2], the Her2 level was 101% (inactive). In addition, the differential viability (reversal) in assay [6] (H69AR cells + 2 uM doxorubicin) is -0.205% (inactive). Also, the results for the inhibition in [7], in assay [8] and in assay [14] were -4.27% (inactive), 3.67% (inactive) and 0.44% (inactive), respectively. Besides, the growth inhibition was -5.48% (inactive) in assay [9] and 5.73% (inactive) in assay [10]. Besides, the viability increase in assay [11] was -3.14% (inactive). Further, the RAM network inhibition in assay [15] was 0.36% (inactive).
`Cn1c(C(=O)NCCN2CCN(c3ccccc3F)CC2)cc2c(=O)n(C)c3ccccc3c21`: the viability in assay [1] is 89%; in [3] it was 89% (inactive); in assay [4] it was 70.3% (inactive); in assay [5], 69.7% (inactive); in assay [6] (setting [16]), 72.5%; in [6] (setting [17]) it was 69.7%. Further, the values for the viability in assay [12] and in assay [13] were 74.4% (inactive) and 73.2% (inactive), respectively. Besides, the Her2 level in assay [2] is 73.5% (inactive). Further, the differential viability (reversal) in [6] (H69AR cells + 2 uM doxorubicin) is -2.84% (inactive). Moreover, the inhibition in [7] is -1.03% (inactive); in assay [8] it was 2% (inactive); in assay [14], 0.115% (inactive). Besides, the growth inhibition is -0.67% (inactive) in [9] and -2.32% (inactive) in assay [10]. Moreover, the viability increase in [11] was -2.38% (inactive). For the same molecule, the RAM network inhibition in [15] is 0.11% (inactive).
Take `O=C(Nc1ccc2snnc2c1)N1CCN(c2ccccc2)CC1`: the viability in assay [1] is 81.5%; in assay [3] it was 81.5% (inactive); in [4] it was 75.4% (inactive); in assay [5], 85.3% (inactive); in [6] (setting [16]), 92.9%; in [6] (setting [17]), 85.3%. The viability was 85.2% (inactive) in assay [12] and 79.4% (inactive) in assay [13]. The Her2 level in [2] is 86% (inactive). Also, in [6] (H69AR cells + 2 uM doxorubicin), the differential viability (reversal) is -7.63% (inactive). Further, the inhibition is -0.38% (inactive) in [7], -2.33% (inactive) in [8] and 1.3% (inactive) in assay [14]. Further, the growth inhibition in assay [9] is -13.7% (inactive); in assay [10], -17.1% (inactive). In assay [11], the viability increase is -2.11% (inactive). Moreover, the RAM network inhibition in assay [15] was 5.24% (inactive).
Take `COc1ccc(S(=O)(=O)N2CCN(c3ccc(C)cc3C)CC2)cc1OC`: the viability in assay [1] is 94.5%; in [3] it was 94.5% (inactive); in assay [4], 73.8% (inactive); in assay [5], 97.2% (inactive); in assay [6] (setting [16]), 98.2%; in assay [6] (setting [17]) it was 97.2%. Moreover, the figures for the viability in [12] and in [13] were 50.6% (inactive) and 72.2% (inactive), respectively. In addition, the Her2 level in assay [2] was 93.5% (inactive). Also, the differential viability (reversal) in [6] (H69AR cells + 2 uM doxorubicin) was -0.96% (inactive). Further, the inhibition in assay [7] was -5.87% (inactive); in assay [8], 2.5% (inactive); in [14], 2.41% (inactive). For the same molecule, the growth inhibition in assay [9] is 0.1% (inactive); in assay [10] it was 4.36% (inactive). Also, in assay [11], the viability increase was -0.07% (inactive). The RAM network inhibition in assay [15] is 1.74% (inactive).
